Data taken from PubChem BioAssay AID1159580 (chemical genetic matrix, 2015).
Among all 5,500 compounds or so, about 2,000 (36%) were called active. Inconclusive results (about 18%) are left out. No stated cut-off is given here; in the data, active means normalized growth mostly below about 0.91 (no sharp cut-off); inconclusive means no clear call, values can overlap the other calls; inactive means mostly above about 0.92. Some of the results follow.

Test: chemical genetic growth profiling, strain panel (AID 1159580);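 further: tested at 20 µM; growth read once vehicle control cultures reached saturation at 30 °C; 1 = growth at the plate median or of vehicle wells; lower values mean less growth of the strain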
Conditions: growth OD

Measured: normalized growth

O=C(O)CF
active: S. cerevisiae deletion strains, locus YOR184W, strain ser1, active compounds read low 0.872
inactive: S. cerevisiae deletion strains, locus YJR043C, strain POL32, active compounds read low 0.984 | S. cerevisiae deletion strains, locus YJR075W, strain HOC1, active compounds read low 0.992 | S. cerevisiae deletion strains, locus YKL009W, strain mrt4, active compounds read low 0.915 | S. cerevisiae deletion strains, locus YKL068W, active compounds read low 1.01 | S. cerevisiae deletion strains, locus YKL085W, strain MDH1 (second series), active compounds read low 1 | S. cerevisiae deletion strains, locus YKL085W, strain MDH1, active compounds read low 1 | S. cerevisiae deletion strains, locus YKL160W, strain elf1, active compounds read low 0.988 | S. cerevisiae deletion strains, locus YKL190W, strain CNB1, active compounds read low 1 | S. cerevisiae deletion strains, locus YKR001C, strain vps1, active compounds read low 0.976 | S. cerevisiae deletion strains, locus YKR026C, strain gcn3, active compounds read low 1.03 | S. cerevisiae deletion strains, locus YKR091W, strain srl3, active compounds read low 1.02 | S. cerevisiae deletion strains, locus YLL001W, strain dnm1, active compounds read low 1.02 | S. cerevisiae deletion strains, locus YLL026W, active compounds read low 1.01 | S. cerevisiae deletion strains, locus YLL041C, strain sdh2, active compounds read low 1.03 | S. cerevisiae deletion strains, locus YLR027C, strain aat2, active compounds read low 1.01 | S. cerevisiae deletion strains, locus YLR039C, strain RIC1, active compounds read low 0.997 | S. cerevisiae deletion strains, locus YLR058C, strain SHM2, active compounds read low 0.993 | S. cerevisiae deletion strains, locus YLR102C, strain apc9, active compounds read low 0.99 | S. cerevisiae deletion strains, locus YLR221C, strain rsa3, active compounds read low 1.03 | S. cerevisiae deletion strains, locus YLR258W, strain gsy2, active compounds read low 1.04 | S. cerevisiae deletion strains, locus YLR262C, strain YPT6 (second series), active compounds read low 1.04 | S. cerevisiae deletion strains, locus YLR262C, strain YPT6, active compounds read low 1.01 | S. cerevisiae deletion strains, locus YLR268W, strain sec22, active compounds read low 0.974 | S. cerevisiae deletion strains, locus YLR320W, strain mms22, active compounds read low 1.04 | S. cerevisiae deletion strains, locus YLR330W, strain CHS5, active compounds read low 0.991 | S. cerevisiae deletion strains, locus YLR342W, strain FKS1 (second series), active compounds read low 0.989 | S. cerevisiae deletion strains, locus YLR342W, strain FKS1, active compounds read low 1.02 | S. cerevisiae deletion strains, locus YLR357W, strain rsc2, active compounds read low 1.02 | S. cerevisiae deletion strains, locus YLR370C, strain arc18, active compounds read low 1.04 | S. cerevisiae deletion strains, locus YLR371W, strain rom2, active compounds read low 0.968 | S. cerevisiae deletion strains, locus YLR384C, strain iki3, active compounds read low 1.02 | S. cerevisiae deletion strains, locus YLR418C, strain cdc73, active compounds read low 1.04 | S. cerevisiae deletion strains, locus YML016C, strain PPZ1, active compounds read low 0.99 | S. cerevisiae deletion strains, locus YML032C, strain rad52, active compounds read low 0.947 | S. cerevisiae deletion strains, locus YML120C, strain ndi1, active compounds read low 1.04 | S. cerevisiae deletion strains, locus YML124C, strain tub3, active compounds read low 0.985 | S. cerevisiae deletion strains, locus YMR058W, strain fet3, active compounds read low 1.02 | S. cerevisiae deletion strains, locus YMR078C, strain ctf18, active compounds read low 0.984 | S. cerevisiae deletion strains, locus YMR125W, strain sto1, active compounds read low 0.986 | S. cerevisiae deletion strains, locus YMR129W, active compounds read low 1.02 | S. cerevisiae deletion strains, locus YMR205C, strain PFK2, active compounds read low 1.02 | S. cerevisiae deletion strains, locus YMR223W, strain ubp8, active compounds read low 0.94 | S. cerevisiae deletion strains, locus YMR231W, strain pep5, active compounds read low 1.02 | S. cerevisiae deletion strains, locus YMR263W, strain SAP30, active compounds read low 1.02 | S. cerevisiae deletion strains, locus YMR307W, strain GAS1, active compounds read low 0.945 | S. cerevisiae deletion strains, locus YNL067W, strain RPL9B, active compounds read low 1.02 | S. cerevisiae deletion strains, locus YNL071W, strain lat1, active compounds read low 1.03 | S. cerevisiae deletion strains, locus YNL128W, strain TEP1, active compounds read low 1.01 | S. cerevisiae deletion strains, locus YNL153C, strain GIM3, active compounds read low 1.04 | S. cerevisiae deletion strains, locus YNL209W, strain ssb2, active compounds read low 1.02 | S. cerevisiae deletion strains, locus YNL233W, strain BNI4, active compounds read low 1.02 | S. cerevisiae deletion strains, locus YNL248C, strain rpa49, active compounds read low 0.972 | S. cerevisiae deletion strains, locus YNL250W, strain rad50, active compounds read low 0.987 | S. cerevisiae deletion strains, locus YNL271C, strain bni1, active compounds read low 0.985 | S. cerevisiae deletion strains, locus YNL298W, strain CLA4, active compounds read low 0.94 | S. cerevisiae deletion strains, locus YNL307C, strain MCK1, active compounds read low 0.954 | S. cerevisiae deletion strains, locus YNL322C, strain KRE1 (second series), active compounds read low 1.02 | S. cerevisiae deletion strains, locus YNL322C, strain KRE1, active compounds read low 1 | S. cerevisiae deletion strains, locus YNR049C, strain mso1, active compounds read low 1.02 | S. cerevisiae deletion strains, locus YNR052C, strain pop2, active compounds read low 0.949 | S. cerevisiae deletion strains, locus YOL006C, strain TOP1, active compounds read low 0.988 | S. cerevisiae deletion strains, locus YOL012C, strain htz1 1.93 | S. cerevisiae deletion strains, locus YOL147C, strain pex11, active compounds read low 0.993 | S. cerevisiae deletion strains, locus YOR001W, strain rrp6, active compounds read low 1.03 | S. cerevisiae deletion strains, locus YOR061W, strain CKA2, active compounds read low 0.975 | S. cerevisiae deletion strains, locus YOR069W, strain VPS5, active compounds read low 0.99 | S. cerevisiae deletion strains, locus YOR070C, strain gyp1, active compounds read low 1.02 | S. cerevisiae deletion strains, locus YOR080W, strain dia2, active compounds read low 1.02 | S. cerevisiae deletion strains, locus YOR083W, strain WHI5, active compounds read low 0.992 | S. cerevisiae deletion strains, locus YOR106W, strain vam3, active compounds read low 0.998 | S. cerevisiae deletion strains, locus YOR136W, strain idh2, active compounds read low 0.978 | S. cerevisiae deletion strains, locus YOR144C, strain elg1, active compounds read low 0.987 | S. cerevisiae deletion strains, locus YOR265W, strain rbl2, active compounds read low 1.02 | S. cerevisiae deletion strains, locus YOR270C, strain vph1, active compounds read low 1.02 | S. cerevisiae deletion strains, locus YOR290C, strain snf2, active compounds read low 1.02 | S. cerevisiae deletion strains, locus YOR316C, strain cot1, active compounds read low 0.984 | S. cerevisiae deletion strains, locus YPL051W, strain arl3, active compounds read low 1 | S. cerevisiae deletion strains, locus YPL055C, strain LGE1, active compounds read low 1.04 | S. cerevisiae deletion strains, locus YPL078C, strain atp4, active compounds read low 0.982 | S. cerevisiae deletion strains, locus YPL106C, strain sse1, active compounds read low 1.06 | S. cerevisiae deletion strains, locus YPL240C, strain hsp82, active compounds read low 1.02 | S. cerevisiae deletion strains, locus YPL241C, strain CIN2, active compounds read low 0.998 | S. cerevisiae deletion strains, locus YPR119W, strain clb2, active compounds read low 1 | S. cerevisiae deletion strains, locus YPR141C, strain kar3, active compounds read low 0.993 | S. cerevisiae deletion strains, locus YPR163C, strain tif3, active compounds read low 0.993 | S. cerevisiae deletion strains, locus YPR167C, strain met16, active compounds read low 0.99 | S. cerevisiae deletion strains, strain wtn01, active compounds read low 0.992 | S. cerevisiae strains, strain wild type, active compounds read low 0.999
